The values that follow come from PubChem BioAssay (EPA / NIEHS).

For experiment [1], the target named is Aryl hydrocarbon receptor (Homo sapiens) (UniProt P35869). Description: ATG_Ahr_CIS: Attagene CIS-FACTORIAL HepG2 Assay for human Aryl Hydrocarbon Receptor (Ahr) (AID 2282930). The note with it: HepG2 AhR cis-factorial reporter transcription; actives raise or lower the signal. The method, boiled down:
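HepG2 cells transiently transfected with cis-element-driven multiplexed reporter transcription units; endogenous transcription factor activity measured as reporter mRNA 24 h after dosing. RT-PCR, 6-FAM labelling, HpaI digestion, capillary electrophoresis; bidirectional fitting versus DMSO baseline.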

Experiment [2] is described as follows: ATG_AP_1_CIS: Attagene CIS-FACTORIAL HepG2 Assay for human Activator Protein 1 (AP-1) (AID 2282931). Conditions: HepG2 Attagene cis-factorial AP-1 reporter mRNA; actives raise or lower the signal. In a few lines: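 Reporter transcripts were measured 24 h after dosing by RT-PCR and capillary electrophoresis of fluorescent fragments. Cells: HepG2 carrying transfected cis-regulated reporter constructs reading endogenous factor activity. Gain or loss fitted against DMSO.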

Experiment [3] is described as follows: ATG_BRE_CIS: Attagene CIS-FACTORIAL HepG2 Assay for human Bone Morphogenetic Protein (BMP) Response Element (BRE) (AID 2282933). The note with it: HepG2 BMP response element reporter, Attagene transcription factor profiling; actives raise or lower the signal. The method, boiled down:
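Read-out: reporter mRNA induction quantified by RT-PCR and capillary electrophoresis after 24 h chemical exposure of transfected HepG2 cells. Endogenous factor activity on the BMP response element; gain or loss fitted against DMSO baseline.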

Experiment [4] concerns the target Transcription factor E2F1 (Homo sapiens) (UniProt Q01094). Description: ATG_E2F_CIS: Attagene CIS-FACTORIAL HepG2 Assay for human E2F Transcription Factor 1 (AID 2282935). The note with it: HepG2 Attagene cis-reporter, E2F reporter RNA transcripts; actives raise or lower the signal. In a few lines:
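Multiplexed cis-reporter assay: HepG2, transient transfection, 24 h dosing, mRNA quantitation by labeled RT-PCR and CE.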

Experiment [5] in a line: ATG_E_Box_CIS: Attagene CIS-FACTORIAL HepG2 Assay for human Enhancer Box (E-box) (AID 2282936). The note with it: HepG2 E-box cis-reporter transcription, actives raise or lower the signal. In a few lines:
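Multiplexed CIS reporter system in transiently transfected HepG2 cells measures native transcription factor activity. Reporter RNA after 24 h exposure is profiled by RT-PCR-capillary electrophoresis.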

A short description of experiment [6]: ATG_M_61_CIS: Attagene CIS-FACTORIAL HepG2 Assay for M61 Transcription Factor (Internal Marker) (AID 2282937). Conditions: HepG2 Attagene CIS-FACTORIAL M61 internal marker reporter; actives raise or lower the signal. In a few lines:
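Readout: fluorescent reporter mRNA fragments resolved by capillary electrophoresis after RT-PCR. Transiently transfected human HepG2 cells carried MRTU constructs reporting endogenous TF activity; 24 h chemical exposure; gain or loss of signal fitted relative to DMSO.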

Experiment [7] can be described thus: ATG_EGR_CIS: Attagene CIS-FACTORIAL HepG2 Assay for human Early Growth Response 1 (EGR1) (AID 2282938). The note with it: HepG2 Attagene CIS-FACTORIAL EGR reporter mRNA; actives raise or lower the signal. The method, boiled down: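 Read-out: fluorescent reporter-mRNA fragments resolved by capillary electrophoresis after RT-PCR, 24 h post-dose in transiently transfected HepG2. Endogenous transcription-factor activity reported via cis-element-regulated reporter units; gain or loss fitted relative to DMSO.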

Experiment [8] is described as follows: ATG_M_19_CIS: Attagene CIS-FACTORIAL HepG2 Assay for M19 Transcription Factor (Internal Marker) (AID 2282939). Conditions: HepG2 Attagene CIS-FACTORIAL M19 internal marker reporter; actives raise or lower the signal. The method, boiled down:
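Readout: fluorescent reporter-transcript fragments by capillary electrophoresis after RT-PCR. Human HepG2 liver cells carried transfected MRTU constructs reporting endogenous transcription-factor activity; exposure 24 h. Gain or loss of signal fitted relative to DMSO.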

The nature of experiment [9]: ATG_AP_2_CIS: Attagene CIS-FACTORIAL HepG2 Assay for human Activator Protein 2 (AP-2) (AID 2282932). The note with it: HepG2 AP-2 cis-reporter, Attagene transcription factor profiling; actives raise or lower the signal. In a few lines: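 Bidirectional curve fitting against DMSO was applied to reporter mRNA signals from HepG2 cells 24 h after dosing. Cis-promoter reporter units, transiently transfected, were read by RT-PCR plus capillary electrophoresis.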

For experiment [10], the target named is Retinoic acid receptor alpha (Homo sapiens) (UniProt P10276). Description: ATG_DR5_RAR_CIS: Attagene CIS-FACTORIAL HepG2 Assay for human Retinoic Acid Receptor Alpha (RARE), DR5 submotif (AID 2282934). Conditions: HepG2 Attagene cis-factorial RARE DR5 reporter, mRNA; actives raise or lower the signal. In a few lines:
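HepG2 cells transiently transfected with multiplexed reporter units under cis (DR5 RARE) promoters, so endogenous transcription factor activity is measured. After 24 h compound exposure, reporter mRNA is quantified by RT-PCR with fluorescent labelling and capillary electrophoresis; bidirectional fitting versus DMSO.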

Some compounds were tested as several samples or in several runs, with calls that do not always agree. Active and inactive are the calls of the source. Rule for the calls: active = hit-call score of the fitted dose curve at least 0.9, where 1 is the maximum; inactive = score below 0.9.

Usually AC50 stands for the concentration giving half of the maximal activity seen.

Sequence of Transcription factor E2F1 (Homo sapiens) (Q01094 whole entry, looked up): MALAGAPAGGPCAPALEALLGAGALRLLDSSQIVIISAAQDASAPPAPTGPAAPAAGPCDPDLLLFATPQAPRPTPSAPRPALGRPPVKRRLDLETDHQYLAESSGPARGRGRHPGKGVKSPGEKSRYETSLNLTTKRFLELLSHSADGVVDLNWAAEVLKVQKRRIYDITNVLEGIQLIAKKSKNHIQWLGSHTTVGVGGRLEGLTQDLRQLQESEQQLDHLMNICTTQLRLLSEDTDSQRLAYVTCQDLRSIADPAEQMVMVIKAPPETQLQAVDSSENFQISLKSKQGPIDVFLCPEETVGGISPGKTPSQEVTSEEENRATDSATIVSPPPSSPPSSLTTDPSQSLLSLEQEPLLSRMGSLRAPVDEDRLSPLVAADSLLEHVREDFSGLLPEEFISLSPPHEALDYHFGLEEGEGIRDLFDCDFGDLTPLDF
Sequence of Retinoic acid receptor alpha (Homo sapiens) (P10276 whole entry, looked up): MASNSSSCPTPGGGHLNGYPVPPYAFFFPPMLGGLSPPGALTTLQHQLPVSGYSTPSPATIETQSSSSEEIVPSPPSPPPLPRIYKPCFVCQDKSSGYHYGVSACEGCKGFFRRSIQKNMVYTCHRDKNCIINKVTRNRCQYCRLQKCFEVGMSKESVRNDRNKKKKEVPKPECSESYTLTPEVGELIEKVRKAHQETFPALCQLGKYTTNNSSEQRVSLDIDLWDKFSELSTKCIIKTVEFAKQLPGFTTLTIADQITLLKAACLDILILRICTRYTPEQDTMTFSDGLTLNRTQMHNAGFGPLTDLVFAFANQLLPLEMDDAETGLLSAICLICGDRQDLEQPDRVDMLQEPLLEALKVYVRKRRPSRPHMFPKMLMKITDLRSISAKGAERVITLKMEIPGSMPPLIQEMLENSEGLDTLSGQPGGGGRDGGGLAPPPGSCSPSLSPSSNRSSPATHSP
Sequence of Aryl hydrocarbon receptor (Homo sapiens) (P35869 whole entry, looked up): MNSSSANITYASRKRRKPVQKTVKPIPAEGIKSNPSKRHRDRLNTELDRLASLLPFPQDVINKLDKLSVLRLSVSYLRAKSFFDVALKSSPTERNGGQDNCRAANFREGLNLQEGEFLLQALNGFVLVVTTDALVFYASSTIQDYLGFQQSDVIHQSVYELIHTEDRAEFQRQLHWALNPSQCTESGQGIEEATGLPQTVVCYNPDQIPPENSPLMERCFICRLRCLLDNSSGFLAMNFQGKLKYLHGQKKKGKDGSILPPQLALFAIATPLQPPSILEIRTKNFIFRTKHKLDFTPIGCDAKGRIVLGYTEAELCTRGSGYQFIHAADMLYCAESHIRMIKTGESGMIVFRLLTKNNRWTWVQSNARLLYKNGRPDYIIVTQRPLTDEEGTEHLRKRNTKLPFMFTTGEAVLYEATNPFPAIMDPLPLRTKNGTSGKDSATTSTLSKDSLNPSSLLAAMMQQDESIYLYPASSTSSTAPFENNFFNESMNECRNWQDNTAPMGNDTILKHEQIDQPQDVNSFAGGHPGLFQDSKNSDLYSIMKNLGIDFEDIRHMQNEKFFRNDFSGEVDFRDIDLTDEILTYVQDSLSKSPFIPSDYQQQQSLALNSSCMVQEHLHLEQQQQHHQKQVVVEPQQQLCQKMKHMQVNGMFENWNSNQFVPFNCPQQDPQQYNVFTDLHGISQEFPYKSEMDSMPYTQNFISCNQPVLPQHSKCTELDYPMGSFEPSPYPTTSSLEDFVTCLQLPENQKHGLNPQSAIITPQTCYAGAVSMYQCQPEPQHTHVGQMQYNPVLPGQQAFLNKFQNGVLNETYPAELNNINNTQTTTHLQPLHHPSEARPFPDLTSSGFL

As for `CN(C)N=O`, the compound was called inactive in experiment [1], in experiment [2], in [3], in experiment [4], in experiment [5] and in experiment [6]. Also, the outcome in experiment [7] and in [8] was inactive.
For `CC(C#N)CCC#N` (stereo not given), the result in experiment [1], in [2], in [3], in experiment [4], in experiment [5] and in experiment [6] was inactive. For the same compound, the compound was called inactive in experiment [8].
With `COc1cc(-c2ccc(N)c(OC)c2)ccc1N`, the compound was called inactive in experiment [2], in experiment [9], in [3], in experiment [4], in [5] and in experiment [6]. Moreover, the outcome in experiment [7] and in experiment [8] was inactive. For the same compound, the AC50 is 43.2 µM (active) in experiment [5] and 27.9 µM (active) in [7].
Turning to `C[C@H]1O[C@@H](O[C@H]2[C@@H](O)C[C@H](O[C@H]3[C@@H](O)C[C@H](O[C@H]4CC[C@@]5(C)[C@H](CC[C@@H]6[C@@H]5CC[C@]5(C)[C@@H](C7=CC(=O)OC7)CC[C@]65O)C4)O[C@@H]3C)O[C@@H]2C)C[C@H](O)[C@@H]1O`, the AC50 is 13.6 µM (active) in experiment [2], 0.141 µM (active) in experiment [9] and 0.65 µM (active) in experiment [7]. The call in experiment [3], in [4], in [5], in experiment [6] and in experiment [8] was inactive.
In the case of `CCOC(=O)/C=C(C)/C=C/C[C@@H](C)CCCC(C)C`, the AC50 in experiment [2] was 100 µM (active); in experiment [9] it was 46.9 µM (active); in experiment [4] it was 180 µM (active); in experiment [5], 106 µM (active); in experiment [7], 158 µM (active); in [8], 157 µM (active). For the same compound, the compound was classed as inactive in experiment [3] and in experiment [6].
In the case of `COP(=O)(OC)OC`, the call in experiment [1], in [2], in experiment [3], in experiment [4], in [5] and in experiment [6] was inactive. Besides, the compound was called inactive in [7] and in experiment [8].
For `Cc1ccc2ccccc2c1C`, in experiment [1], the AC50 is 6.24 µM (active). Further, the compound was called inactive in experiment [9], in experiment [3], in experiment [10], in experiment [4], in [5] and in experiment [6]. The result in experiment [7] and in experiment [8] was inactive.
On to `Cc1cc(=O)[nH]o1`, for which the outcome in experiment [1], in [2], in [3], in experiment [4], in experiment [5] and in experiment [6] was inactive. Besides, the call in experiment [7] and in experiment [8] was inactive.
With `CC(C)CCCCCCOC(=O)c1ccccc1C(=O)OCCCCCCC(C)C`, the result in experiment [1], in [2], in experiment [3], in [4], in [5] and in [6] was inactive. Besides, the call in experiment [8] was inactive.
In the case of `ClCC(Cl)CCl`, the compound was classed as inactive in experiment [2], in [9], in experiment [3], in [10], in experiment [4] and in experiment [5]. The compound was called inactive in experiment [6] and in [8].
With `Cc1ccc(N)cc1Cl`, the call in [2], in experiment [9], in experiment [3], in experiment [4], in experiment [5] and in experiment [6] was inactive. The compound was classed as inactive in experiment [7] and in experiment [8].
Regarding `COc1ccccc1OC`, the compound was called inactive in experiment [2], in experiment [3], in experiment [4], in experiment [5], in experiment [6] and in [7]. For the same compound, the outcome in [8] was inactive.
Consider `COc1cc(OC)nc(NC(=O)NS(=O)(=O)c2ncccc2C(=O)N(C)C)n1`, for which the compound was classed as inactive in experiment [1], in [2], in [3], in [4], in experiment [5] and in [6]. The result in [7] and in experiment [8] was inactive.
For `OCC(O)CCl` (stereo not given), the outcome in experiment [1], in [2], in experiment [3], in experiment [10], in experiment [4] and in experiment [5] was inactive. For the same compound, the compound was called inactive in experiment [6] and in experiment [8].
Turning to `CN(CCCC(=O)c1cccnc1)N=O`, the outcome in [1], in experiment [2], in experiment [3], in [4], in experiment [5] and in [6] was inactive. The call in experiment [7] and in experiment [8] was inactive.
As to `CNC`, the compound was classed as inactive in experiment [1], in [2], in experiment [3], in experiment [4], in [5] and in experiment [6]. In addition, the call in experiment [8] was inactive.
Regarding `CC(=O)c1cc(C(C)(C)C)cc2c1CCC2(C)C`, the compound was called inactive in [1], in experiment [3], in experiment [5], in experiment [6] and in [8]. The AC50 in experiment [2] was 70.4 µM (active); in [4] it was 171 µM (active); in experiment [7] it was 37.9 µM (active).
